93 compounds from PubChem BioAssay AID1628 (Sanford-Burnham Center for Chemical Genomics, 2009) can be followed below.

Hit rate of the full screen: of about 190,000 compounds, about 930 (0.49%) were called active. Some of the results follow. Potency and affinity values are given separately. Values without a mark were called inactive.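 How the source made its calls: active means z-score of insulin promoter reporter brightness in nuclei below -3 at 5 µM, with at least 500 cells counted; inconclusive means wells with under 500 cells, flagged as toxic or sparse; inactive means the rest.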

A short description of this assay: insulin promoter down-regulators in MIN6 cells, imaging, high-content screening, mouse beta cells (AID 1628). The settings on record: MIN6 insulin promoter GFP reporter, at 5 µM, hits give low values.
On to `COCCN(C(=S)Nc1ccc(C)cc1C)C(C)c1cccs1` (stereo not drawn), for which the z-score is 1.14.
In the case of `CC1c2nc3ccccc3n2C(CC(=O)NCCCN2CCOCC2)C(=O)N1Cc1ccccc1` (stereo not drawn) it was 2.82; in that of `COc1ccc2cc3cc(C(=O)NCc4ccccn4)oc3nc2c1`, 3.32.
The same measure for `Nc1c(Cl)ncnc1N1CCCC1`: -3.27 (active); for `C=CCNC(=S)NNC(=O)c1ccc(OCCCC)cc1`: 0.58; for `CCCNC(=O)Cn1c(-c2ccc(F)cc2)cc(C(=O)OCC)c1C`: 0.89.
In the case of `CCCN1C(=O)c2cccc3c(N4CCCCC4)ccc(c23)C1=O` it was 3.75.
Take `CCOc1cccc(NC(=O)Cc2cccs2)c1`: the z-score is -3.39 (active).
The same measure for `CCN(CC)c1ccc2cc(S(=O)(=O)c3ccc(Cl)cc3)c(=O)oc2c1`: 6.96; for `Cc1cc(C)n(C(=O)CCC2COc3ccccc3O2)n1` (stereo not drawn): 3.53; for `Cc1cccc(NC(=O)Nc2ccc(C#N)cc2)n1`: 3.41.
In the case of `CC(Cc1cccs1)NC(=O)Nc1ccccc1` (stereo not drawn) it was -4.74 (active).
In the case of `CC(=O)Nc1ccc2nc(NC(=O)COc3ccccc3C)sc2c1` it was 2.47; in that of `CCc1ccc(C(O)(c2ccccc2OC)C(CN2CCOCC2)c2ccccc2)cc1` (stereo not drawn), -3.08 (active); in that of `O=C1S/C(=C\c2ccc(N3CCOCC3)o2)C(=O)N1c1ccccc1`, 12.7.
For `CC(=O)C1=C(C)NC(SCC(=O)c2ccc(Cl)c(Cl)c2)=C(C#N)C1c1ccco1` (stereo not drawn), the z-score was 3.16.
In the case of `O=C(Nc1nc(-c2cccs2)cs1)c1ccc(Cl)s1` it was -3.6 (active).
In the case of `CC12CCC(C/C1=N/O)C2(C)C` (stereo not drawn) it was 0.65.
`N#Cc1cccc(NC(=O)CSc2ccc3c4c(cccc24)C(=O)c2ccccc2-3)c1`: the z-score was 4.94.
In the case of `COc1ccccc1N1CCN(C/C(O)=C(\C#N)c2nc(-c3ccccc3)cs2)CC1` it was 3.2; in that of `CCOC(=O)c1c(-c2ccc(C)cc2)csc1NC(=O)/C(C#N)=C/c1ccc(O)c(OC)c1`, 8.18; in that of `Cc1cc(C)c(S(=O)(=O)c2ccccc2C)c(SCC(C)C)n1`, -3.18 (active).
`CCOC(=O)C1=C(C)NC(=O)CC1c1cc2c(cc1[N+](=O)[O-])OCO2` (stereo not drawn): the z-score is 3.01.
The same measure for `COc1ccc(-c2nnc(SCC(=O)N(Cc3ccccc3)C(C)(C)C)o2)cc1OC`: -5.96 (active); for `N#C/C(=C/c1ccc(-c2ccc(S(N)(=O)=O)cc2)o1)c1nc2ccccc2s1`: 16.5.
In the case of `O=C1Nc2ccc(Br)cc2C12NNc1ccccc1O2` (stereo not drawn) it was 14.4; in that of `CCOC(=O)c1c(C)nn(Cc2cccc(Cl)c2)c1N`, -5.31 (active); in that of `COc1ccc(CNC(=O)CN2CCC(C(=O)c3ccc(OC)cc3)CC2)cc1`, 1.22.
In the case of `CC(NC(=O)/C(C#N)=C1\N=C(NC(=O)c2cccs2)c2ccccc21)c1ccccc1` (stereo not drawn) it was 3.96; in that of `CCCc1nc2ccc(NC(C)=O)cc2c(=O)n1Cc1ccc(Cl)cc1`, 3.64; in that of `COc1ccc(C)cc1NC(=O)c1nnn(Cc2cccc(C(F)(F)F)c2)c1N`, 3.48.
As to `CC(=O)Nc1ccc(Nc2c3ccccc3nc3ccccc23)cc1`, the z-score is -3.01 (active).
In the case of `Cc1nn(C)c(C)c1CNC(=O)c1nn2c(c1Cl)NC(c1cccs1)CC2C(F)(F)F` (stereo not drawn), the z-score is -4.07 (active).
In the case of `COC(=O)C1=C(N)n2c(s/c(=C\c3cccnc3)c2=O)=C(C(=O)OC)C1c1cccnc1` (stereo not drawn) it was 3.21; in that of `CC(C)(C)S(=O)(=O)c1ccccc1C(=O)O`, -1.55.
Turning to `Cn1c(-c2ccc3c(c2)OCO3)cc(=O)c2ccccc21`, the z-score was -0.67.
The same measure for `O=C(O)CCCCCCCCCCCc1ccccc1`: 0.16; for `CCOc1ccc(N2C(N)=NC(N)=NC2(C)C)cc1`: -4.31 (active).
Regarding `CCCCn1c(=N)n(CCOc2ccc(C)cc2)c2ccccc21`, the z-score is -3.46 (active).
The same measure for `Nc1c(C(=O)Nc2nccs2)sc2nc(-c3cccs3)cc(C(F)(F)F)c12`: 5.95; for `CCCCSc1cc(C)nc2ncnn12`: 0.8; for `Cc1cc(-c2cccs2)c2c(N)c(C(=O)c3ccc4c(c3)OCO4)sc2n1`: 4.7.
The same measure for `COc1cccc(C(=O)Nc2ccccc2C(=O)N2CCCC2)c1`: 3.3.
With `CCCCn1nc2cc(C(=O)N(CC)c3ccc(OC)cc3)ccc2c1OCC`, the z-score was -3.8 (active).
With `Cc1cc(C)c(C(=O)O)c(CC(C)(C)C(=O)O)c1`, the z-score is 3.14.
Take `N#C/C(=C\c1cc([N+](=O)[O-])c(N2CCCCC2)cc1N1CCCCC1)c1nn(-c2ccccc2)c(N)c1C#N`: the z-score is -3.55 (active).
The same measure for `COc1cc(N2CCCC2)c(OC)cc1/C=c1/sc2nc3ccccc3n2c1=O`: 16.8; for `O=[N+]([O-])c1ccc(C2=NN(c3ccccc3)C(c3ccco3)C2)cc1` (stereo not drawn): 16.5; for `CCC(=O)NC(c1cccs1)c1cc(Cl)c2cccnc2c1O` (stereo not drawn): -4.24 (active).
The same measure for `COc1ccc2cc(C(c3nnnn3C(C)(C)C)N3CCc4ccccc4C3)c(=O)[nH]c2c1` (stereo not drawn): -5.1 (active); for `O=C1C=C(Nc2ccc(O)cc2)CC(c2ccco2)C1` (stereo not drawn): 6.78; for `COC1OC(CO)C(O)C(O)C1O` (stereo not drawn): -0.58.
Take `Cc1cccc(N=CC=C2OC(C)(C)C(C)(C)O2)c1`: the z-score was -4.14 (active).
The same measure for `CC(C)c1cccc(O)c(=O)c1`: -0.46.
The same measure for `COc1ccc(NC(=O)c2[nH]c(C)c(C(C)=O)c2C)cc1Cl`: 3.83.
For the compound `CCn1cc(C(=O)NCCN(C)CCc2ccccc2)c(=O)c2cc(S(=O)(=O)N(C)C)ccc21`, the z-score was 3.87.
The same measure for `CCOc1cccc2cc(C(N)=O)c(=NCc3ccccc3)oc12`: -3.34 (active); for `CCCN1C=CC(=CC=C(C#N)C#N)C=C1`: 4.99; for `CCCCn1c(CN2CCN(c3cccc(Cl)c3)CC2)nc2c1c(=O)n(C)c(=O)n2C`: -5.64 (active).
Regarding `COc1ccccc1NC(=S)N(Cc1ccc(C)cc1)Cc1ccccn1`, the z-score is 1.92.
As for `COc1cc(-c2cc(=O)c3ccccc3o2)ccc1O`, the z-score is -1.08.
In the case of `Cc1ccc(Nc2cc(C)nn2-c2nc(C)cc(=O)[nH]2)cc1` it was -3.51 (active).
For the compound `COc1cc2c(cc1OC)C1=CC(=O)C(=O)N1C(C)(C)C2`, the z-score is 6.34.
In the case of `CCN1CCc2c(sc(NC(=S)NC(=O)c3ccc(Cl)cc3)c2C(N)=O)C1` it was 3.92; in that of `COCCNC(=O)c1ccc2ccccc2n1`, 1.76.
The same measure for `CCN(C#N)c1nc(NC(C)C)nc(NC(C)C)n1`: -6.16 (active); for `Cc1ccc(NS(=O)(=O)c2cc(C(=O)O)ccc2Cl)c(C)c1`: 1.63.
The same measure for `COc1ccccc1Nc1nc(Cl)c(C=O)s1`: 3.19; for `CCOC(=O)C1=C(C)NC(=O)NC1c1ccc(N2CCC(c3ccccc3)=N2)cc1` (stereo not drawn): 4.29; for `CCN(CC)C(=O)C1CCN(Cc2cccc(OCc3ccccc3)c2)CC1`: -4.22 (active).
As for `Nn1c(=O)[nH]c2ccccc2c1=O`, the z-score was -0.08.
The same measure for `CCCn1nc2cc(C(=O)NCc3ccccc3)ccc2c1OCC`: 4.73; for `NC(=S)n1[nH]c(-c2ccc([N+](=O)[O-])cc2)c(N=Nc2cccc(Cl)c2)c1=O`: -3.23 (active); for `COc1ccccc1C(=O)NC(=Nc1nc2ccccc2o1)NC(=O)c1ccccc1OC`: -6.44 (active).
The same measure for `Clc1ccc2oc(-c3ccccn3)nc2c1`: 3; for `Cc1oc(C)c2c(=O)ccc3c(c12)OC(N)=C(C#N)C3c1ccc(F)cc1` (stereo not drawn): 3.56; for `O=C(Cn1nnc(-c2ccc(S(=O)(=O)N3CCCC3)cc2)n1)Nc1ccccc1-n1cccc1`: -4 (active).
For `O=C(COc1ccccc1)NCCn1ccc2ccccc21`, the z-score was 1.18.
The same measure for `NCCCC[C@@H]1NC(=O)[C@H](CCC(=O)O)NC(=O)c2cc([N+](=O)[O-])cc(I)c2NCC[C@@H](C(N)=O)NC1=O`: -4.01 (active); for `C=CCN1C(=O)c2cccc3c(N4CCCCC4)ccc(c23)C1=O`: 5.61.
With `O=C(Nc1nnc(-c2ccccc2)o1)Nc1ccccc1Cl`, the z-score was 3.77.
In the case of `O=C(O)c1cc(-c2ccc(/C=C3/SC(=S)N(Cc4ccccc4)C3=O)o2)ccc1Cl` it was 4.28; in that of `Cc1nn(-c2ccccc2)c(C)c1/C=N/NC(=O)CSc1nnc(SCc2ccccc2Cl)s1`, -3.39 (active); in that of `O=C1C2C3C=CC(C3)C2C(=O)N1CCC(=O)N1CCc2ccccc21` (stereo not drawn), 0.52.
Take `CCC1COC(c2cccn2Cc2ccc(Cl)cc2)=N1` (stereo not drawn): the z-score was 2.5.
As to `C=CCn1c(SCC(=O)Nc2nccs2)nnc1-c1cc2cccc(OC)c2o1`, the z-score was -3.45 (active).
As for `CCN1CCN(C2=CC3=CC(=C(C#N)C#N)CCC3CC2)CC1` (stereo not drawn), the z-score is 16.6.
The same measure for `COc1c2c(nc3ccccc13)OC(C(C)(O)COC(C)=O)C2` (stereo not drawn): 3.26.
Consider `N#C/C(=C/c1ccc(N2CCCCC2)o1)c1cccc(F)c1`, for which the z-score was 14.6.
As to `Cc1ccc(Nc2nc(Cl)c(C=O)s2)cc1Cl`, the z-score is 6.83.
Consider `CCN1CCN(C(=O)C2(NC(=O)Nc3cccc(F)c3)CCCCC2)CC1`, for which the z-score was -4.67 (active).
In the case of `NC1=NC[C@@H](Cc2ccc(O)cc2)N1CCCCC1CCCCC1` it was -1.05.
The same measure for `COc1ccc(NC(=O)c2sc3nc(-c4cccnc4)ccc3c2N)cc1`: 6.04.
